Results filed as inconclusive are left out. The source made the active and inactive calls. Unless noted, calls follow the shape of the dose curve; as a rule, active = well fitted curve in the direction sought with a large enough effect in the repeat runs; inconclusive = weak or mixed curves; inactive = no such curve, though single readings can be large; an effect the other way counts as inactive or inconclusive.
Columns and labels:
[1] = target: Thyrotropin-releasing hormone receptor (Homo sapiens) (UniProt P34981); assay: qHTS assay to identify small molecule agonists of the thyrotropin-releasing hormone receptor (TRHR) signaling pathway (AID 1346891; calls by dose curve; also: series mostly up to about 58 µM)
Thyrotropin-releasing hormone receptor (Homo sapiens), sequence (P34981 whole entry, looked up): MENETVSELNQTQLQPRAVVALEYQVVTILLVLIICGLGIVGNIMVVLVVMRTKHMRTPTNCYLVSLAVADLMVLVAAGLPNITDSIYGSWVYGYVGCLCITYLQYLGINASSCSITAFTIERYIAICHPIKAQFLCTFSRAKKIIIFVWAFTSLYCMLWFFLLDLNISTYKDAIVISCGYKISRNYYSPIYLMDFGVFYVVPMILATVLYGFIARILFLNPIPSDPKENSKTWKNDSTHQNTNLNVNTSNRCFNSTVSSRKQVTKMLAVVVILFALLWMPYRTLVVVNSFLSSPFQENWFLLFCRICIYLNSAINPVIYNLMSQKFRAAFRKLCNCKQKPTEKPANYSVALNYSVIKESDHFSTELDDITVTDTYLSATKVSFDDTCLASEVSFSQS
In short: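 TRHR-expressing HEK293 cells were plated 18 h at 37 °C/5% CO2, loaded with calcium dye 2 h at 37 °C, then given compound in DMSO; fluorescence was read kinetically for 3 min at 1 s intervals.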

[2] = Human pregnane X receptor (PXR) small molecule agonists, qHTS cell viability counter screen (AID 1346977); also: nearly all actives have a fitted effect of over 50% in size; also: potency is read from the fitted curve at half-maximal effect
In short: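 PXR-Luc HepG2 cells in medium with 5% charcoal-stripped FBS were pre-incubated 5hr, then exposed to compounds for 24hr at 37C. Viability was read in the same wells by CellTiter-Fluor fluorescence, reagent added after 23hr with a 1hr incubation.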

[3] = Caspase-3/7 induction in HepG2 cells by small molecules, qHTS assay (AID 1346978); also: nearly all actives have a fitted effect of over 15% in size
In short: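 Wild-type HepG2 cells (2,000/well) were settled 5 h at 37 C, 5% CO2, then exposed to compounds in DMSO for 17 h. Caspase-3/7 activity was read by luminescence 30 min after adding Caspase-Glo 3/7 reagent at room temperature.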

[4] = Caspase-3/7 induction in CHO-K1 cells by small molecules, qHTS cell viability counter screen (AID 1346979); also: nearly all actives have a fitted effect of over 35% in size; also: potency is read from the fitted curve at half-maximal effect
In short: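 Wild-type CHO-K1 cells were seeded at 1,500 per well, rested 5hr at 37 C, then exposed to compounds in DMSO. After 16hr, CellTiter-Fluor reagent was added and fluorescence read 1hr later as the viability measure.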

[5] = Caspase-3/7 induction in CHO-K1 cells by small molecules, qHTS assay (AID 1346980); also: nearly all actives have a fitted effect of over 15% in size
In short: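 Wild-type cells were seeded at 1,500 per well and settled 5 hr at 37 C, 5% CO2, then exposed to DMSO-dissolved compounds for 17 hr. Caspase-Glo 3/7 reagent was added, and luminescence was read after 30min at room temperature.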

[6] = Caspase-3/7 induction in HepG2 cells by small molecules, qHTS cell viability counter screen (AID 1346981); also: nearly all actives have a fitted effect of over 30% in size; also: potency is read from the fitted curve at half-maximal effect; as to activity change, negative = cytotoxicity: series mostly up to about 92 µM
In short: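 Fluorescence read-out of live-cell protease activity (CellTiter-Fluor) after 1 hr with reagent. This was measured in the same wells as the caspase-3/7 luminescence, on HepG2 cells exposed to DMSO-dissolved compounds for 16 hr at 37 C.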

[7] = target: Nuclear receptor subfamily 1 group I member 2 (Homo sapiens) (UniProt O75469); assay: Human pregnane X receptor (PXR) small molecule agonists, qHTS assay (AID 1346982); also: nearly all actives have a fitted effect of over 35% in size; also: potency is read from the fitted curve at half-maximal effect
Nuclear receptor subfamily 1 group I member 2 (Homo sapiens), sequence (O75469 whole entry, looked up): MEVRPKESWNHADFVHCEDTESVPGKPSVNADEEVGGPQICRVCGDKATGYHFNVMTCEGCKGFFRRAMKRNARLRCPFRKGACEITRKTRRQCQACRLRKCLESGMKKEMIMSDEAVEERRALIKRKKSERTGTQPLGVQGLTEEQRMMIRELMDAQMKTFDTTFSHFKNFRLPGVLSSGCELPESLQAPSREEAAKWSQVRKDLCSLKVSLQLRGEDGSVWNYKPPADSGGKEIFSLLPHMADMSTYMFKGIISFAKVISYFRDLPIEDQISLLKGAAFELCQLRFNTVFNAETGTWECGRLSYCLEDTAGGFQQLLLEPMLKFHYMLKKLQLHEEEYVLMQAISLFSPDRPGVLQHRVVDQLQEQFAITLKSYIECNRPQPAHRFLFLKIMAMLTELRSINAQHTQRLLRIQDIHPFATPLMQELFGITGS
In short: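 HepG2 PXR-Luc reporter line, 5% charcoal-stripped FBS; 5 hr pre-incubation, compound (DMSO) 24 hr at 37 C/5% CO2; ONE-Glo 30 min RT; luminescence read-out.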

[8] = target: Cytochrome P450 2C19 (Homo sapiens) (UniProt P33261); assay: Cytochrome P450 Family 2 Subfamily C Member 19 (CYP2C19) small molecule antagonists: luciferase reporter qHTS assay (AID 1671197); also: nearly all actives have a fitted effect of over 65% in size; also: potency is read from the fitted curve at half-maximal effect; as to activity change, negative = inhibition: series mostly up to about 120 µM
Cytochrome P450 2C19 (Homo sapiens), sequence (P33261 whole entry, looked up): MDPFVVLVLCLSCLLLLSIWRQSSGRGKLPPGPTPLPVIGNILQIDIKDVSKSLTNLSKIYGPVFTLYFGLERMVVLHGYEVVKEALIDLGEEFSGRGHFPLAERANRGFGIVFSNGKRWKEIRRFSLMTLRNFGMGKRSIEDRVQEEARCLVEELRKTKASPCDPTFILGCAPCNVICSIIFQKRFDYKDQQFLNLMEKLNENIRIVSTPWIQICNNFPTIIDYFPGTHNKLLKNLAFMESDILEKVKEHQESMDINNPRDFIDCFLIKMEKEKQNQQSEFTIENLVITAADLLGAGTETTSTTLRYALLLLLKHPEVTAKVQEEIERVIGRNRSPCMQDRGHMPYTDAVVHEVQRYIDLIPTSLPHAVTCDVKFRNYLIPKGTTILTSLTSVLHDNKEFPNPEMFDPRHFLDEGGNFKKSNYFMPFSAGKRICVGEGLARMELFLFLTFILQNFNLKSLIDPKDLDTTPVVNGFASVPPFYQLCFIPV
In short: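 Luminescent readout of CYP2C19 activity: luciferin product detected 20 min after adding detection reagent. Before that, compound and enzyme-substrate mix preincubated 10 min at room temperature; NADPH-regenerating system started a 1 h, 37C reaction. Ketoconazole as positive control.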

[9] = target: Cytochrome P450 2C9 (Homo sapiens) (UniProt P11712); assay: Cytochrome P450 Family 2 Subfamily C Member 9 (CYP2C9) small molecule antagonists: luciferase reporter qHTS assay (AID 1671198); also: nearly all actives have a fitted effect of over 50% in size; also: potency is read from the fitted curve at half-maximal effect; as to activity change, negative = inhibition: series mostly up to about 120 µM
Cytochrome P450 2C9 (Homo sapiens), sequence (P11712 whole entry, looked up): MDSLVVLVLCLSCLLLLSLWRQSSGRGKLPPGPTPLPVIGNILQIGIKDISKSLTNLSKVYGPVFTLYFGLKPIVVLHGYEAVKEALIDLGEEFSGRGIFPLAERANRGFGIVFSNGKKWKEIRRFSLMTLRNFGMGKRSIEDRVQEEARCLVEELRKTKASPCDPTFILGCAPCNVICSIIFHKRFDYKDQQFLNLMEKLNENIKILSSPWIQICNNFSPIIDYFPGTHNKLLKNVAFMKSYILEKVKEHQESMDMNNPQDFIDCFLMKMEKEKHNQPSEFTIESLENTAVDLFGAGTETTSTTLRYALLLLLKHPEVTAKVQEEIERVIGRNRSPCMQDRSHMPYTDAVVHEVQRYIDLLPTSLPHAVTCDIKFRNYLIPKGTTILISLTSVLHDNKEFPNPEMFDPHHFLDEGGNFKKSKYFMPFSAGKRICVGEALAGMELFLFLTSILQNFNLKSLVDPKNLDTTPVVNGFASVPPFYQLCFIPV
In short: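 CYP2C9 activity was measured with a P450-Glo proluciferin substrate. Enzyme–substrate mix was held with compound for 10 min at room temperature, then NADPH regeneration solution was added for 1 h at 37C. Luciferin product was read as luminescence.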

[10] = target: Voltage-gated inwardly rectifying potassium channel KCNH2 (Homo sapiens) (UniProt Q12809); assay: Human Ether-a-go-go-Related Gene (hERG) channel small molecule antagonists: fluorescence cell-based qHTS assay (AID 1671200); also: nearly all actives have a fitted effect of over 50% in size; also: potency is read from the fitted curve at half-maximal effect;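 as to activity change, negative = inhibition: hERG-expressing U2OS cells given a thallium stimulus after FluxOR II dye loading; series mostly up to about 77 µM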
Voltage-gated inwardly rectifying potassium channel KCNH2 (Homo sapiens), sequence (Q12809 whole entry, looked up): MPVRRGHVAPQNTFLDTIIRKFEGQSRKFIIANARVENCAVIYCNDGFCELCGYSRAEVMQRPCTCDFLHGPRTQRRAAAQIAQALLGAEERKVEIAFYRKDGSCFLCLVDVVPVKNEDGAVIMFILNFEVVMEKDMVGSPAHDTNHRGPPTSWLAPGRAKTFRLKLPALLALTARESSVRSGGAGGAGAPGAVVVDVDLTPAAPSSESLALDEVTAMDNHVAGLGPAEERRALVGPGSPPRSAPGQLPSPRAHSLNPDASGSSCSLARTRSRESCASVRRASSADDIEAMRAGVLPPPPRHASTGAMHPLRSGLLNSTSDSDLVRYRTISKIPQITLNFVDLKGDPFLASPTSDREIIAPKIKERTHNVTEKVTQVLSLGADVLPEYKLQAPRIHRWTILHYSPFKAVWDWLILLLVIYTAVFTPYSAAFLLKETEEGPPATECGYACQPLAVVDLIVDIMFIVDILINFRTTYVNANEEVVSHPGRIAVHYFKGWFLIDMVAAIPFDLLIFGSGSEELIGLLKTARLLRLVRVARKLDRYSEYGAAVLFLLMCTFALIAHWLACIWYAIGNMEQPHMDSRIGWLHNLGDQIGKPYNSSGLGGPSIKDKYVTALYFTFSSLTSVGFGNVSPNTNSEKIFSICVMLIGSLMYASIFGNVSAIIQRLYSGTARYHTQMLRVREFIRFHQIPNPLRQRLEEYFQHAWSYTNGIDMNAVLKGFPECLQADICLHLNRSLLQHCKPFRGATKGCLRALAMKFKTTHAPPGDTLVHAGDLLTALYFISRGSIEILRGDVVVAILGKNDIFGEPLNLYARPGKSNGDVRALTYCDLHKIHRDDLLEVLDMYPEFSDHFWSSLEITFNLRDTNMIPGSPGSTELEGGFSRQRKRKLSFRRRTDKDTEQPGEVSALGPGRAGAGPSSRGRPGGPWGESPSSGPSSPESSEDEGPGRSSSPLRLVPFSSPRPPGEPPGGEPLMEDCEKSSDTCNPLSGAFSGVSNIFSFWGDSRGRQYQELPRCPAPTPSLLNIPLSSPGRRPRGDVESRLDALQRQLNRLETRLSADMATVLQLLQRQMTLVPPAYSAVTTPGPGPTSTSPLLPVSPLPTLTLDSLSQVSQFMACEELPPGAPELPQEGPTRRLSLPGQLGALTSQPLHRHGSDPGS
In short: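 U2OS cells expressing the channel were plated at 1000 cells/well, incubated overnight at 37 C, then loaded with FluxOR II thallium-sensitive dye for 1 h at room temperature in the dark, with a further 10 min at room temperature before stimulation.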

[11] = target: Cytochrome P450 3A4 (Homo sapiens) (UniProt P08684); assay: Cytochrome P450 Family 3 Subfamily A Member 4 (CYP3A4) small molecule antagonists: luciferase reporter qHTS assay (AID 1671201); also: nearly all actives have a fitted effect of over 50% in size; also: potency is read from the fitted curve at half-maximal effect; as to activity change, negative = inhibition: series mostly up to about 120 µM
Cytochrome P450 3A4 (Homo sapiens), sequence (P08684 whole entry, looked up): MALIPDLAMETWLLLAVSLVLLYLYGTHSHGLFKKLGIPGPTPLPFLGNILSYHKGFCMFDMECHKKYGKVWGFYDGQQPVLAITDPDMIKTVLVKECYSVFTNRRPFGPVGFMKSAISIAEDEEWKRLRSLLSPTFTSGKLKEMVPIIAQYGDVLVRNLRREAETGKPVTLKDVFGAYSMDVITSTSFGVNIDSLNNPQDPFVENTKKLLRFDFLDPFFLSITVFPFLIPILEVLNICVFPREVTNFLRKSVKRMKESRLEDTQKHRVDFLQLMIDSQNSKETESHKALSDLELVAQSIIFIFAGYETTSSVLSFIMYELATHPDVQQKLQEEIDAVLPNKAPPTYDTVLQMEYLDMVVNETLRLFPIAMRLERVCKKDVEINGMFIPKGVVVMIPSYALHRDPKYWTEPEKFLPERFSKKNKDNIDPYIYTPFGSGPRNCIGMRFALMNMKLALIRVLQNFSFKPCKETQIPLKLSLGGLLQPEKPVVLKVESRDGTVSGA
In short: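 P450-Glo CYP3A4 system with proluciferin substrate; compounds preincubated 10 min RT with enzyme-substrate mix, then NADPH regeneration added for 1 h RT. Detection reagent 20 min, luminescence read as relative luminescence units.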

[12] = target: Cytochrome P450 2D6 (Homo sapiens) (UniProt P10635); assay: Cytochrome P450 Family 2 Subfamily D Member 6 (CYP2D6) small molecule antagonists: luciferase reporter qHTS assay (AID 1671196); also: nearly all actives have a fitted effect of over 50% in size; also: potency is read from the fitted curve at half-maximal effect; as to activity change, negative = inhibition: series mostly up to about 120 µM
Cytochrome P450 2D6 (Homo sapiens), sequence (P10635 whole entry, looked up): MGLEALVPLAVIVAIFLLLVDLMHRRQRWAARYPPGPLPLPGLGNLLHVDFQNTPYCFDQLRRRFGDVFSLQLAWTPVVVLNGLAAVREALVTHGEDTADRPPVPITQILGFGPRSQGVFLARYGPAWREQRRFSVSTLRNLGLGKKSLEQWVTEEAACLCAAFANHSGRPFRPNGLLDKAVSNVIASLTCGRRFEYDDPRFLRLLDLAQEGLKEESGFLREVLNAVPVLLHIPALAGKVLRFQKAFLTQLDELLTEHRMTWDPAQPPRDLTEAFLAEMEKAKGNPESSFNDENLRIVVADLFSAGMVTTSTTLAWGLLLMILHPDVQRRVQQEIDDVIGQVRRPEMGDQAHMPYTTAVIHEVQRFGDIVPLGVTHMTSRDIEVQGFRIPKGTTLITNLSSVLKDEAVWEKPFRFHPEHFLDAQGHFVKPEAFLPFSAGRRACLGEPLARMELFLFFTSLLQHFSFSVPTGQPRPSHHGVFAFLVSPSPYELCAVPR
In short: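 Luminogenic proluciferin substrate, CYP2D6 enzyme; 10 min RT preincubation with compound, NADPH regeneration system added, 1 h RT. Stop/detection reagent, 20 min RT, luminescence read (RLU). Signal proportional to CYP activity.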

[13] = target: Cytochrome P450 1A2 (Homo sapiens) (UniProt P05177); assay: Cytochrome P450 Family 1 Subfamily A Member 2 (CYP1A2) small molecule antagonists: luciferase reporter qHTS assay (AID 1671199); also: nearly all actives have a fitted effect of over 50% in size; also: potency is read from the fitted curve at half-maximal effect; as to activity change, negative = inhibition: series mostly up to about 120 µM
Cytochrome P450 1A2 (Homo sapiens), sequence (P05177 whole entry, looked up): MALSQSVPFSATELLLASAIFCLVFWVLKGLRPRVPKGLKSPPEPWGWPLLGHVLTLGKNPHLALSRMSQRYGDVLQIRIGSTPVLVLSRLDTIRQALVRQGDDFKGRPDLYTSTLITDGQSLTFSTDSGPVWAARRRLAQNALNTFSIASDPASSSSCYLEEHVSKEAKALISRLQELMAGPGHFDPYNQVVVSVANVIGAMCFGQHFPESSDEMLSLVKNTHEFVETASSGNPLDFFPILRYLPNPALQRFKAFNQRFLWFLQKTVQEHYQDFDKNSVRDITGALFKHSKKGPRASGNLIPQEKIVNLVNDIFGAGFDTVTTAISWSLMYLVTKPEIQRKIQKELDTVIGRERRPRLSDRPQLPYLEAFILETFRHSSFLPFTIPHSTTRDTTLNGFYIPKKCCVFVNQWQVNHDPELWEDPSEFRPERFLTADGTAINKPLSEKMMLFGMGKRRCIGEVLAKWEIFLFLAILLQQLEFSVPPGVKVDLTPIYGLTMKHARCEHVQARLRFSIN
In short: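 Luminescence readout (relative luminescence units) after luciferin detection reagent, 20 min RT. Preceded by 1 h room-temperature CYP1A2 reaction with NADPH regeneration solution following 10 min compound preincubation with enzyme and proluciferin substrate. Furafylline positive control.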

[14] = target: Nuclear receptor subfamily 1 group I member 2 (Rattus norvegicus) (UniProt Q9R1A7); assay: Rat pregnane X receptor (rPXR) activation by small molecules, qHTS assay (AID 1346983); details: rPXR luciferase reporter cells, One-Glo luminescence, 24 h; max activation: active compounds read high; also: nearly all actives have a fitted effect of over 20% in size; also: potency is read from the fitted curve at half-maximal effect
Nuclear receptor subfamily 1 group I member 2 (Rattus norvegicus), sequence (Q9R1A7 whole entry, looked up): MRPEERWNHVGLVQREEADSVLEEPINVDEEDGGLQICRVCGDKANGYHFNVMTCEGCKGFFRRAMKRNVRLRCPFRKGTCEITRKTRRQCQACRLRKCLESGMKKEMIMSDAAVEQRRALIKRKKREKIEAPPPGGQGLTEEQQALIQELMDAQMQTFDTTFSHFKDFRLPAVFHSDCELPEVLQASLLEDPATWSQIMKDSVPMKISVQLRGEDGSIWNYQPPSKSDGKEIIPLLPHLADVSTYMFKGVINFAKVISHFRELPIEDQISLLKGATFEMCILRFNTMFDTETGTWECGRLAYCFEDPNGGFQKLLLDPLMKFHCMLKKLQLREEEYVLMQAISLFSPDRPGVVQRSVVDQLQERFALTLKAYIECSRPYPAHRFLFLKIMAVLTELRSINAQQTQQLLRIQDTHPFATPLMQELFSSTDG
In short: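 Cell-based rPXR luciferase reporter assay, 2,000 cells per well, rested 5hr at 37 C before compound addition in DMSO, then 24 hr at 37 C. One-Glo reagent was added and luminescence read after 30 min at room temperature.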

[15] = target: Nuclear receptor subfamily 1 group I member 2 (Homo sapiens) (UniProt O75469); assay: CYP3A4 induction through human pregnane X receptor (PXR) by small molecules, qHTS assay (AID 1346984); also: nearly all actives have a fitted effect of over 40% in size
In short: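 HepG2-derived DPX-2 line carrying PXR plus a CYP3A4-promoter luciferase reporter; cells plated 5 hr, compound-exposed 24 hr at 37C. CYP3A4 activity probed with 3uM (final) Luciferin-IPA for 3hr, then luciferase read after One-Glo.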

[16] = target: Nuclear receptor subfamily 1 group I member 2 (Homo sapiens) (UniProt O75469); assay: Human pregnane X receptor (PXR) activation by small molecules, qHTS assay (AID 1346985); also: nearly all actives have a fitted effect of over 40% in size; also: potency is read from the fitted curve at half-maximal effect
In short: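 DPX-2 cells (HepG2 co-transfected with a PXR response element and a CYP3A4-promoter luciferase construct) were seeded at 2,000 per well, rested 5 hr at 37C, then exposed to DMSO-dissolved compounds for 24 hr. Activation was read as luciferase luminescence.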
% is scaled to controls: 0 for no effect and ±100 for the full control effect.

Cc1ccnc2ccccc12
inactive: Potency [1] | Potency [2] | Potency [3] | Potency [4] | outcome [5] | Potency [6] | Potency [7] | Potency [8] | Potency [9] | Potency [10] | Potency [11]

CC1(C)C2=CCCC(C)(C)[C@]23CC[C@H]1C3
active: Potency [7] 54.5 µM | Potency [9] 79.6 µM | Potency [11] 35.6 µM
inactive: Potency [1] | Potency [2] | Potency [3] | Potency [4] | outcome [5] | Potency [12] | Potency [10]

O=C(O)c1ccc(CO)o1
active: Potency [12] 18.2 µM | Potency [13] 64.4 µM
inactive: Potency [1] | Potency [2] | Potency [3] | Potency [4] | outcome [5] | Potency [7] | Potency [8] | Potency [9] | Potency [10] | Potency [11]

CC1=CC(=O)CC(C)(C)C1(O)/C=C/C(C)=C\C(=O)O (centres undefined)
inactive: Potency [1] | Potency [2] | Potency [3] | Potency [4] | outcome [5] | Potency [7] | Potency [12] | Potency [8] | Potency [9] | Potency [10] | Potency [11]

CCN(CC)CCNC(=O)c1ccc(NC(C)=O)cc1
active: Potency [12] 17.4 µM
inactive: Potency [1] | Potency [2] | Potency [3] | Potency [4] | outcome [5] | Potency [7] | max activation [14] -1.35% | Potency [15] | Potency [16] | Potency [9] | Potency [13] | Potency [11]

CCCCC(CC)C(=O)OCCOCCOCCOCCOC(=O)C(CC)CCCC (centres undefined)
inactive: Potency [1] | Potency [2] | Potency [3] | Potency [4] | outcome [5] | Potency [12]
active: Potency [7] 48.6 µM | Potency [8] 22.4 µM | Potency [9] 12.6 µM | Potency [13] 31.7 µM | Potency [11] 12.6 µM

CCOC(=O)C(C)Oc1ccc(Oc2nc3ccc(Cl)cc3o2)cc1 (centres undefined)
active: Potency [8] 31.7 µM | Potency [9] 39.9 µM | Potency [13] 31.7 µM | Potency [10] 34.7 µM
inactive: Potency [1] | Potency [2] | Potency [3] | Potency [4] | outcome [5] | Potency [6] | Potency [11]

[O]=[Bi]
inactive: activation [1] -0.278% [at 5.23 µM] | activity change, negative = cytotoxicity [2] 1.27% [at 8.39 µM] | caspase activation [3] -1.09% [at 8.39 µM] | activity change, negative = cytotoxicity [4] -0.807% [at 8.39 µM] | caspase-3/7 activation [5] -0.359% [at 8.39 µM] | activation [7] 1.61% [at 8.39 µM] | activity change, negative = inhibition [12] -0.389% [at 10.5 µM] | activity change, negative = inhibition [8] -17.2% [at 10.5 µM] | activity change, negative = inhibition [9] 1.73% [at 10.5 µM] | activity change, negative = inhibition [13] -11% [at 10.5 µM] | activity change, negative = inhibition [10] -0.289% [at 6.97 µM] | activity change, negative = inhibition [11] 0.199% [at 10.5 µM]

c1cc[c]([Bi]([c]2ccccc2)[c]2ccccc2)cc1
active: Potency [4] 61.1 µM | Potency [7] 15.4 µM | Potency [8] 0.283 µM | Potency [9] 1 µM | Potency [11] 2.24 µM
inactive: Potency [1] | Potency [2] | Potency [3] | Potency [13]

CC(C)(C)C(=O)C(Oc1ccc(Cl)cc1)n1ccnc1 (centres undefined)
inactive: Potency [1] | Potency [2] | Potency [3] | outcome [5] | Potency [6] | Potency [10]
active: Potency [7] 23.7 µM | Potency [14] 12.6 µM | Potency [16] 15.8 µM | Potency [8] 1.38 µM | Potency [9] 2.75 µM | Potency [13] 17.4 µM

Oc1ccc(Nc2ccccc2)cc1
inactive: Potency [1] | Potency [2] | Potency [3] | outcome [5] | Potency [6] | Potency [10] | Potency [11]
active: Potency [7] 54.5 µM | Potency [12] 63.3 µM | Potency [8] 20 µM | Potency [9] 28.3 µM | Potency [13] 31.7 µM

O=C(N/N=C/c1ccc([N+](=O)[O-])o1)c1ccc(O)cc1
active: Potency [2] 10.6 µM | Potency [6] 29.8 µM
inactive: Potency [1] | Potency [3] | outcome [5] | Potency [7] | max activation [14] -12.4% | Potency [15] | Potency [16] | Potency [11]

Reference: PubChem BioAssay (Tox21)
